Experiment in all cases: NCI-60 one-dose screen, 48 h (100 = growth as untreated, 0 = no growth, -100 = all killed)
One experiment has as its system K-562 leukemia. Particulars: 10 µM unless noted.
Another experiment relates to MALME-3M melanoma. As to conditions: 10 µM unless noted.
In the next experiment the test system is MDA-MB-231 breast. Particulars: 10 µM unless noted.
A further experiment has as its system RXF 393 renal. Particulars: 10 µM unless noted.
A further experiment deals with SF-268 CNS. As to conditions: 10 µM unless noted.
The next experiment relates to SF-295 CNS. Particulars: 10 µM unless noted.
Another experiment has as its system SF-539 CNS. As to conditions: 10 µM unless noted.
Another experiment concerns UACC-257 melanoma. Particulars: 10 µM unless noted.
The subject of another experiment is M14 melanoma. As to conditions: 10 µM unless noted.
For the next experiment, the system named is HCT-15 colon. As to conditions: 10 µM unless noted.
In another experiment the test system is HT29 colon. Particulars: 10 µM unless noted.
The next experiment concerns SNB-19 CNS. As to conditions: 10 µM unless noted.
Another experiment relates to U251 CNS. Particulars: 10 µM unless noted.
Another experiment has as its system PC-3 prostate. Particulars: 10 µM unless noted.
The subject of a further experiment is SK-MEL-5 melanoma. As to conditions: 10 µM unless noted.
The next experiment concerns UACC-62 melanoma. Particulars: 10 µM unless noted.
The test system of the next experiment is LOX IMVI melanoma. Particulars: 10 µM unless noted.
The next experiment deals with SK-MEL-28 melanoma. Particulars: 10 µM.
The subject of a further experiment is SK-MEL-2 melanoma. Particulars: 10 µM unless noted.
In the next experiment the test system is SNB-75 CNS. As to conditions: 10 µM unless noted.

Compounds without any hit were thinned out: in the full panel of roughly 83,000, 20% have a hit.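 Single-dose data. Exposure time 48 hours. Values below 10 considered active.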 A number with no mark means an inactive call. The source made the active and inactive calls.

Regarding `Fc1ccc(Oc2ccc(Nc3ncnc4onc(-c5ccccc5)c34)cc2)cc1`, the growth was 113% in the experiment with K-562 leukemia; 93.2% with MALME-3M melanoma; 70.7% in the experiment with MDA-MB-231 breast; 115% with RXF 393 renal; 83% with SF-268 CNS; 99.7% in the experiment on SF-295 CNS. The growth in the experiment with SF-539 CNS was 90.1%; with UACC-257 melanoma it was 88.3%; in the experiment on M14 melanoma, 104%; in the experiment on HCT-15 colon, 103%; in the experiment on HT29 colon it was 109%; in the experiment on SNB-19 CNS, 94%. Also, the growth in the experiment on U251 CNS was 91.4%; with PC-3 prostate, 101%; in the experiment on SK-MEL-5 melanoma it was 100%; with UACC-62 melanoma, 92.1%; with LOX IMVI melanoma, 95.8%; in the experiment with SK-MEL-28 melanoma, 110%. Further, the growth in the experiment with SK-MEL-2 melanoma was 112%.

As to `COc1ccc(/C=c2\sc3n(c2=O)NC2C(N=3)N(C)C(=O)N2C)cc1` (stereo unspecified), the growth in the experiment with K-562 leukemia was 89.3%; in the experiment with MALME-3M melanoma, 97.6%; with MDA-MB-231 breast, 96.8%; in the experiment on RXF 393 renal it was 101%; in the experiment with SF-268 CNS it was 93.5%; in the experiment on SF-295 CNS, 100%. Also, the growth in the experiment with SF-539 CNS was 95.5%; in the experiment with UACC-257 melanoma it was 102%; in the experiment on M14 melanoma, 96.5%; in the experiment on HCT-15 colon it was 96.4%; in the experiment on HT29 colon it was 103%; with SNB-19 CNS, 94.1%. Besides, the growth was 101% in the experiment on U251 CNS; 95.6% in the experiment with PC-3 prostate; 89.1% with UACC-62 melanoma; 92.8% in the experiment with LOX IMVI melanoma; 104% in the experiment with SK-MEL-28 melanoma; 103% in the experiment on SK-MEL-2 melanoma.

Take `CC(=O)Nc1nc2c(s1)CCc1c-2cn(S(=O)(=O)c2ccccc2)c1-c1ccccc1`: the growth in the experiment with K-562 leukemia was 37.9%; with MALME-3M melanoma, -23.6% (active); in the experiment with MDA-MB-231 breast it was 73.6%; in the experiment with RXF 393 renal it was 85%; with SF-268 CNS, 71.4%; with SF-295 CNS it was 43.5%. The growth in the experiment with SF-539 CNS was 93.5%; in the experiment on UACC-257 melanoma it was 93%; in the experiment on M14 melanoma, 36.9%; in the experiment on HCT-15 colon, 51.9%; in the experiment with HT29 colon it was 78.1%; with SNB-19 CNS, 93.6%. In addition, the growth is 62.4% with U251 CNS; 40.9% with PC-3 prostate; 43.9% in the experiment on SK-MEL-5 melanoma; 58% in the experiment on UACC-62 melanoma; 47.1% in the experiment with LOX IMVI melanoma; 95.1% with SK-MEL-28 melanoma. Moreover, in the experiment with SK-MEL-2 melanoma, the growth is 94.5%.

Consider `COCCN(C(=O)Cc1cccs1)C(C(=O)NCc1ccc(OC)cc1)c1ccc(C(C)C)cc1` (stereo unspecified), for which the growth in the experiment with K-562 leukemia was 77%; with MALME-3M melanoma it was 72.2%; with MDA-MB-231 breast, 71.4%; in the experiment on RXF 393 renal, 88.5%; with SF-268 CNS it was 57.8%; in the experiment with SF-295 CNS, 84.3%. For the same compound, the growth in the experiment on SF-539 CNS was 93.3%; with UACC-257 melanoma, 122%; with M14 melanoma, 106%; in the experiment on HCT-15 colon it was 95.7%; in the experiment with HT29 colon, 97.2%; in the experiment on SNB-19 CNS, 106%. The growth in the experiment with U251 CNS is 97.1%; in the experiment with PC-3 prostate, 47.5%; with SK-MEL-5 melanoma it was 98.2%; in the experiment with UACC-62 melanoma it was 84.8%; in the experiment with SK-MEL-28 melanoma, 113%; with SK-MEL-2 melanoma, 102%.

For `C=CCN1C(=O)/C(=c2\sc3n(c2=O)NC2C(N=3)N(CC)C(=O)N2CC)c2ccccc21` (stereo unspecified), the growth in the experiment with K-562 leukemia is 11.3%; in the experiment with MALME-3M melanoma it was 67.6%; with MDA-MB-231 breast, 38.4%; with RXF 393 renal, 13.7%; in the experiment with SF-268 CNS, 59.7%; with SF-295 CNS, 37.3%. Also, the growth is -5.16% (active) with SF-539 CNS; 82.4% in the experiment on UACC-257 melanoma; 16.5% in the experiment on M14 melanoma; 25% in the experiment on HCT-15 colon; 19.9% in the experiment on HT29 colon; 44.5% in the experiment on SNB-19 CNS. The growth in the experiment on U251 CNS is 45.8%; in the experiment with PC-3 prostate it was 30.5%; with UACC-62 melanoma, 35.5%; in the experiment with LOX IMVI melanoma, 47.7%; in the experiment with SK-MEL-28 melanoma, 59.9%.

As for `S=C1NC2(c3ccccc3)CCC(=S)N2c2ccccc21` (stereo unspecified), the growth is 93.6% in the experiment on K-562 leukemia; 99.5% with MALME-3M melanoma; 90.9% in the experiment on MDA-MB-231 breast; 116% in the experiment on RXF 393 renal; 102% in the experiment on SF-268 CNS; 107% in the experiment with SF-295 CNS. For the same compound, the growth with SF-539 CNS is 107%; in the experiment with UACC-257 melanoma, 110%; with M14 melanoma it was 103%; with HCT-15 colon it was 102%; in the experiment with HT29 colon, 105%; with SNB-19 CNS, 97.6%. The growth in the experiment with U251 CNS was 95%; with PC-3 prostate, 96.7%; in the experiment on UACC-62 melanoma it was 92%; with LOX IMVI melanoma, 99.7%; in the experiment with SK-MEL-28 melanoma, 114%; in the experiment with SK-MEL-2 melanoma, 97.1%.

For the compound `CN1C(=O)N(C)C2(c3ccccc3)n3c(s/c(=C\c4ccccc4)c3=O)=NNC12c1ccccc1` (stereo unspecified), the growth in the experiment with K-562 leukemia was 71.2%; with MALME-3M melanoma, 86.9%; in the experiment on MDA-MB-231 breast, 85.1%; in the experiment on RXF 393 renal it was 86.8%; in the experiment with SF-268 CNS, 96.9%; in the experiment with SF-295 CNS, 97.3%. For the same compound, the growth with SF-539 CNS is 93.1%; in the experiment with UACC-257 melanoma, 98.3%; in the experiment with M14 melanoma, 83.4%; with HCT-15 colon, 89.5%; in the experiment on HT29 colon, 95.5%; in the experiment with SNB-19 CNS, 98%. For the same compound, the growth is 96.4% in the experiment with U251 CNS; 74.2% with PC-3 prostate; 81.2% in the experiment on UACC-62 melanoma; 86.2% in the experiment on LOX IMVI melanoma; 101% with SK-MEL-28 melanoma; 99.7% with SK-MEL-2 melanoma.

Turning to `Nc1ccccc1-c1ccc(-c2ccc(Cl)cc2)c2c1[nH]c1ccccc12`, the growth is 58.9% with K-562 leukemia; 90.2% in the experiment with MALME-3M melanoma; 62.2% in the experiment with MDA-MB-231 breast; 53.4% in the experiment on RXF 393 renal; 64.8% in the experiment with SF-268 CNS; 88.2% in the experiment with SF-295 CNS. Besides, the growth in the experiment on SF-539 CNS was 86.3%; in the experiment with UACC-257 melanoma, 81%; with HCT-15 colon it was 73.2%; in the experiment on HT29 colon, 67.4%; in the experiment on SNB-75 CNS, 83%; in the experiment with SNB-19 CNS, 81.8%. In addition, the growth with U251 CNS is 70.6%; in the experiment with PC-3 prostate, 14.1%; in the experiment on SK-MEL-5 melanoma it was 86.9%; in the experiment on UACC-62 melanoma, 60.3%; in the experiment with LOX IMVI melanoma, 72.5%; in the experiment with SK-MEL-28 melanoma it was 97.1%. In the experiment with SK-MEL-2 melanoma, the growth was 79.6%.

(Values after PubChem BioAssay (NCI).)
